The source of these data is PubChem BioAssay (NCI).

SMILES strings stand for the structures. This is part of a sample that, as a whole, favours compounds with a hit. Of some 83,000 tested, about 20% had one in any assay.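 Single-concentration screen, 48 h exposure, 96-well plates. Endpoint: percent growth. Below 10 = active.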 Calls of active or inactive are those of the source.

This assay relates to SK-OV-3 ovarian. The assay can be described thus: NCI-60 one-dose screen, 48 h (100 = growth as untreated, 0 = no growth, -100 = all killed). To be noted: 10 µM unless noted.
For the compound `Cc1ccc(-c2nc3nc(-c4ccc(F)cc4)nc(N4CCCNCC4)c3o2)cc1`, the growth was -88.8% (active).

Regarding `COc1ccc2c(c1)c(-c1nc(-c3c[nH]c4c(Cl)nccc34)cs1)cn2C`, the growth was 78.6% (inactive). The result for `Cc1nc2sc(C(=O)Nc3cccc4ncccc34)c(N)c2cc1C(C)O` (stereo not drawn) reads 69.9% (inactive); that for `N=C(N)c1ccc(-c2ccc(-c3ccc(F)cc3)s2)nc1`, 86.3% (inactive). Regarding `CN(C)CCCn1c2nc(=O)[nH]c(=O)c-2nc2cc(Cl)c(Cl)cc21`, the growth was 109% (inactive). The result for `Brc1ccc(/C=C(/C2=NCCN2)n2ccc3ccccc32)cc1` reads 82% (inactive). Turning to `CCOC(=O)c1c(-c2ccc(OC)cc2)c(C#N)c2c(C#N)c(N)nn2c1N`, the growth is 45.8% (inactive). Take `COc1ccc(S(=O)(=O)Nc2cc(Sc3cccc4cccnc34)c(O)c3ccccc23)cc1`: the growth was 50.7% (inactive).
